# Source: paper PMC12136788
# Numbering of substitutions follows the chain as printed. Whole data set: some 5,800 sequences, median “enrichment r” near 0.68, cut for the highest 2% near 11. The entries come from a sample that favours the highest values as a whole.
# T1: UNK ZnF1-6 (called full-length) (human, UniProt Q9C0B0 30-357)
# T1 sequence: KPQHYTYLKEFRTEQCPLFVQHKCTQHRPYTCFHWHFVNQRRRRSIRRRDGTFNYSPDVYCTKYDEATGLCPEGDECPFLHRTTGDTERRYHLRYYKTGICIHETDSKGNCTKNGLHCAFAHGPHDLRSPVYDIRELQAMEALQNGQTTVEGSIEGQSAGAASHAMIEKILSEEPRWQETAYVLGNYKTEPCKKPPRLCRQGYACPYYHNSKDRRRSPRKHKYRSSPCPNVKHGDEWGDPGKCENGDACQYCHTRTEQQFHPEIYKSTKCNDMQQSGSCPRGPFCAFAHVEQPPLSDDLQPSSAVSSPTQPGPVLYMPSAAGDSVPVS
# B1: chr11:113276847:113276948:+|3pUTR|ENSG00000149294|msi1|FALSE|unique (ssRNA)
# RNA: GGGAGUUCUACAGUCCGACGAUCAGAAGGGAAAAGCCAGCCCUUUGUAUAGAAAUUUUGCUUUUUUUUCCCUCAUUCUACUUUAGAACUGCAAGCUUGUGCACUGUGGAUGCGUGAAUAUUUUAGUGUGAAACGUGUUUUUGUCAACAGAGGAUUGAGCAUCA
# B2: chr5:16663783:16663884:-|3pUTR|ENSG00000145555|msi1|FALSE|bound_elsewhere (ssRNA)
# RNA: GGGAGUUCUACAGUCCGACGAUCUGAGGAUACAAAAUUCACAGAUGCUCAAGUCCCUGCUAUACAGUGGUAUAAUAUUUGCAUAGAACCUGCACACAUCUUUCCUUACCCUUUAAAUCAUCUCCAGGUUACAGAUACCUAGCACAACAGAGGAUUGAGCAUCA
# B3: chr1:186359875:186359976:-|CDS|ENSG00000047410|msi1_unk|FALSE|overlapping (ssRNA)
# RNA: GGGAGUUCUACAGUCCGACGAUCGGAAACUCAGGAUCAGUUGCUUUUGGAGAAACUAGAGAACAAAAGAAUUAAUAAGUACCUAGAUGAAAUAGUGAAAGAAGUGGAAGCCAAAGCACCAAUUUUGAAACGCCAGCGUGAGGACAACAGAGGAUUGAGCAUCA
# B4: chr3:97755980:97756081:+|3pUTR|ENSG00000080224|unk|total|mutant (ssRNA)
# RNA: GGGAGUUCUACAGUCCGACGAUCUAAUUAAAAAUCUCUUUCCUACCUUCCGUAAUUUGCCGGAUGAACUGUAUGCAUUCCGACCGAAAUUGCUUUUGUUAAAUUUACAUUUAAACACAUCUUCAUUCACUCCGAGAAGCCAUACAACAGAGGAUUGAGCAUCA
# B5: chr1:32196777:32196878:+|3pUTR|ENSG00000084652|msi1|FALSE|unique (ssRNA)
# RNA: GGGAGUUCUACAGUCCGACGAUCUUUGAAGCUAGUUCAUUGUCCUGCAGGUCCCUUCAUCUUCCAUACCUAGCCCACUCUUUUAGCCCUUACCUUAAAUCUCUCAGAUAAGUUGGUUCACAAAGAAUGUUAAGUACUGAAUCACAACAGAGGAUUGAGCAUCA
# B6: chr2:223975255:223975490:-|3pUTR|ENSG00000135919|msi1|FALSE|bound_elsewhere (ssRNA)
# RNA: GGGAGUUCUACAGUCCGACGAUCUUUAAAUUCUUUUCCCCCAUCCCCCUCCAAAGUCUUGAUAGCAAGCGUUAUUUUGGUGGUAGAAACGGUGAAAUCUCUAGCCUCUUUGUGUUUUUGUUGUUGUUGUUGUUGUUGUUUUAUCAACAGAGGAUUGAGCAUCA
# B7: ENSG00000052841:stop:overlap|stop_codon|ENSG00000052841|stop_codon|NA|stop_codon (ssRNA)
# RNA: GGGAGUUCUACAGUCCGACGAUCAGAACCGAAUCCAGACCAUCCAGUGUCACUUAAUGCUGAAGAAGGGACGGCGCUCUCCUUAGUGCACUUCUUCCUUCUCUCUUUCUCUUUACUCAUGCUCUAAAAAAAAAGAAUAAGAAACAACAGAGGAUUGAGCAUCA
# B8: chr5:136174412:136174513:+|CDS|ENSG00000113658|unk|total|mutant (ssRNA)
# RNA: GGGAGUUCUACAGUCCGACGAUCUAUGUUGGUGGAGAGGUGUAUGCGGAAUGCCUCAGUGACAGCAGCAUAUUUGUACAGAGCCGGAACUGCAACUUUCAUCAUGGCUUUCAUCCCACCACUGUCUGUAAGAUUCCCAGCAGCCAACAGAGGAUUGAGCAUCA
# B9: chr13:110149936:110150037:-|3pUTR|ENSG00000187498|msi1|FALSE|unique (ssRNA)
# RNA: GGGAGUUCUACAGUCCGACGAUCUUCUUGUAUUAUAAUUAAUUUUCUACCCCCAGAGAUAAAUGUUUGUUUAUAUCACUGUCUAGCUGUUUCAAAAUUUAGGUCCCUUGGUCUGUACAAAUAAUAGCAAUGUAAAAAUGGUUUCAACAGAGGAUUGAGCAUCA
# B10: chr12:909583:909684:+|3pUTR|ENSG00000060237|unk|FALSE|bound_elsewhere (ssRNA)
# RNA: GGGAGUUCUACAGUCCGACGAUCUAGCUCUGUCCUUUACUUAUUGAGACACUUUAACUUUUUCCUUUGUAUUUCCAUUGUAUUAGAUAAAUAAAUGUGAAUGUAAAAUUGUAUAAAUUACUGUACUUGAAUACUUCUGUUUCCCAACAGAGGAUUGAGCAUCA
# B11: chr6:57184343:57184440:+|3pUTR|ENSG00000112208|msi1_unk|FALSE|overlapping (ssRNA)
# RNA: GGGAGUUCUACAGUCCGACGAUCUCUUCAGUUUUGUGAAUAACAAAACUAGCAAUAUUUUAAUUAUCUAUCUAGAGAUUUUUUAGAUUGAAUUCUUGUCUUGUACUAGGAUCUAGCAUAUUUCACUAUUCUGUGGAUGAAUACCAACAGAGGAUUGAGCAUCA
# B12: chrX:129805617:129805718:-|3pUTR|ENSG00000188706|msi1|FALSE|unique (ssRNA)
# RNA: GGGAGUUCUACAGUCCGACGAUCUCUUUUCCCAUUAGAUAUAUGUAAGUAGUUGUAGUAGAGAUAAUAAUUGACAUUUCUCGUAGACUACCCAGAAACUUUUUUAAUACCUGUGCCAUUCUCAAUAAGAAUUUAUGAGAUGCCCAACAGAGGAUUGAGCAUCA
# B13: chr11:10797513:10797714:-|3pUTR|ENSG00000110321|msi1_unk|FALSE|overlapping (ssRNA)
# RNA: GGGAGUUCUACAGUCCGACGAUCUUCUGCAUAAGGUUUUUUUGUAGUGUAAUGUCUUAAUCAUAGUCUACCAUCAAAUAUUUUAGGAGUAUCUUUAAUGUUUAGAUAGUAUAUUAGCAGCAUGCAAUAAUUACAUCAUAAGUUCAACAGAGGAUUGAGCAUCA
# B14: chr2:24000049:24000165:+|3pUTR|ENSG00000173960|unk|FALSE|unique (ssRNA)
# RNA: GGGAGUUCUACAGUCCGACGAUCGUAGCAUAUGACUGGAAACUAUAUUCAGUGCACUUUCUCCAAAAGACUACCCAGAAAAAUAGACUUAUUUUCAAAUACCAGUUAUCAAGAUAUAUUAAAUAGCUGUAUUGUUUAGAAUCUCAACAGAGGAUUGAGCAUCA
# B15: chr12:98549999:98550103:+|3pUTR|ENSG00000120802|unk|FALSE|unique (ssRNA)
# RNA: GGGAGUUCUACAGUCCGACGAUCUGUUUCCCAUACUGUUUUCAGCCUUUUGUUUAUAAUUAGAAAUUGUGAGAAGCUUCAUUUAGUGUUUAAAAAUGUGGGGAGAUAAAUCAGACUUAACAUGUAUGUAAGAUCAAUUCACUUCAACAGAGGAUUGAGCAUCA
# B16: chr12:98549999:98550103:+|3pUTR|ENSG00000120802|unk|total|mutant (ssRNA)
# RNA: B15 RNA with U60C, A61C, U83C, A84C
# B17: chr8:116846039:116846140:-|3pUTR|ENSG00000164754|msi1|FALSE|bound_elsewhere (ssRNA)
# RNA: GGGAGUUCUACAGUCCGACGAUCACAUUCAAUAUGAUGUGCCUGUAAACCAAGGAGUUUUCCCCGUUUGUAAAAAGACAUUGUAGAUAAUUGAAUGUUUGAUUUUAGAAAGGUCAUUAGUUUCUUGUUACACAUUUUGUUAGUCAACAGAGGAUUGAGCAUCA
# Molecular target: T1, UNK ZnF1-6 (called full-length)
# Assay: nsRBNS (natural sequence RNA bind-n-seq); RBNS binding buffer (assumed for nsRBNS): 25 mM Tris pH 7.5, 150 mM KCl, 3 mM MgCl2, 0.01% Triton X-100, 500 ug/ml BSA, 20 U/ml SUPERase-In, 4 C; UNK is unkempt and MSI1 is Musashi-1; names of the RNAs are library labels; protein concentration not given here; high values mean tight binding
row,Binder,binding signal
1,B1,1.38 enrichment R
2,B2,0.456 enrichment R
3,B3,4.28 enrichment R
4,B4,0.569 enrichment R
5,B5,1.19 enrichment R
6,B6,2.44 enrichment R
7,B7,0.995 enrichment R
8,B8,0.849 enrichment R
9,B9,119 enrichment R
10,B10,12.7 enrichment R
11,B11,6.31 enrichment R
12,B12,101 enrichment R
13,B13,1.96 enrichment R
14,B14,3.33 enrichment R
15,B15,6.12 enrichment R
16,B16,0.419 enrichment R
17,B17,5.22 enrichment R
